Where “and” joins values, the source holds several entries; their conditions need not be identical. Identical values can stand only once. Values without a mark were called inactive. Inconclusive results are not listed. Calls of active or inactive are those of the source. Unless noted, calls follow the shape of the dose curve; as a rule, active = well fitted curve in either direction with a large enough effect (not every such curve was filed as active); inconclusive = small, poorly fitted or top-dose-only effect, or another doubt; inactive = flat fitted curve, though single readings scatter.
Tests used:
[1] = AP1 Signaling Pathway (AID 357); conditions: ME-180 AP-1-bla reporter, EGF-induced, beta-lactamase ratio, 5 h;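 also: ME-180 reporter cells stimulated with EGF at its EC50 level; % is scaled to controls: 0 for no effect and ±100 for the full control effect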
In short: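 Modulation of EGF-driven AP-1 transcription was assessed with a beta-lactamase reporter in ME-180 cells. Compound and EC50 EGF were co-incubated 5 hours at 37 °C before 2.5-hour CCF4 loading at room temperature and dual-emission reading.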

[2] = target: Cytochrome P450 1A2 (Homo sapiens) (UniProt P05177); experiment: p450-cyp1a2 (AID 410; calls by dose curve; also: potency is read from the fitted curve at half-maximal effect;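 as to activity change, negative = inhibition: -100% = full effect of reference inhibitor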); conditions: recombinant CYP1A2, luciferin-ME demethylation, luminescence; series mostly up to 57 µM
In short: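 Read-out is luminescence from luciferin produced by CYP1A2 demethylation of Luciferin-ME (100uM, at Km). Detection reagent stopped the 60 min NADPH-dependent reaction; signals were normalized to 57 uM furafylline.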

[3] = NFAT Signaling Pathway (AID 444); conditions: Jurkat NFAT-bla M1, carbachol, beta-lactamase ratio, 5 h; at 38 µM (top of the series) unless noted;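 also: carbachol stimulus at about its EC50 of 1 µM final; % is scaled to controls: 0 for no effect and ±100 for the full control effect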
In short: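 Jurkat cells carrying an NFAT-driven β-lactamase reporter and co-transfected muscarinic M1 receptor were treated with compound plus carbachol (1 uM final, an EC50 level) for 5 h at 37 °C. CCF4 loading followed for 1 h at RT; 460/530 nm ratio gave %activity.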

[4] = Stat Signaling Pathway (AID 446); conditions: ME-180 (cervical carcinoma) SIE beta-lactamase reporter, IL-6 stimulated, 5 h;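 also: ME-180 cervical cancer cells given 40 pM IL-6 alongside compound; SIE-controlled beta-lactamase reporter measured as 460/530 nm FRET emission ratio; % is scaled to controls: 0 for no effect and ±100 for the full control effect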
In short: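 Overnight-plated ME-180 cells bearing a STAT Inducible Element beta-lactamase reporter; 5 h co-exposure to compound and 40 pM IL-6; values normalized to 300 pM IL-6 and 125 nM JAK inhibitor controls.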

[5] = target: Glucocorticoid receptor (Homo sapiens) (UniProt P04150); experiment: GR-GFP Redistribution (AID 450;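 active = compounds whose dose series gives a full or clear partial fitted curve of increased nuclear translocation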; also: potency is read from the fitted curve at half-maximal effect); conditions: U2OS GR-GFP nuclear translocation, laser cytometry, 2 h
[6] = target: Mitogen-activated protein kinase 10 (Mus musculus) (UniProt Q61831); experiment: JNK3 AlphaScreen Assay (AID 530); conditions: JNK3 lysate, c-Jun phosphorylation; series mostly up to 57.1 µM;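 also: kinase came from lysate of stimulated human HepG2 cells; signal reports phosphorylation of biotinylated GST-cJun 1-79 at Ser73 with 10 µM ATP; % is scaled to controls: 0 for no effect and ±100 for the full control effect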
In short: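 Biotinylated GST-cJun(1-79) served as substrate for JNK3 in HepG2 lysates stimulated with IL-1beta and TNF-alpha. ATP was 10 uM final, pH 7.6. Ser73 phosphorylation was quantified by AlphaScreen (680 nm excitation).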

[7] = target: Glucocorticoid receptor (Homo sapiens) (UniProt P04150); experiment: GR-EFC Redistribution (AID 451; calls by dose curve; also: potency is read from the fitted curve at half-maximal effect); conditions: CHO-K1 GR-EFC translocation, beta-gal luminescence, 2 h
In short: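 CHO-K1 cells stably expressing nuclear-localized β-gal enzyme acceptor and GR fused C-terminally to the enzyme donor fragment; ligand-driven nuclear translocation restores β-gal by complementation. Compounds titrated up to 46 uM final, 2 h at 37 °C; luminescence read.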

Sequence of Cytochrome P450 1A2 (Homo sapiens) (P05177 whole entry, looked up): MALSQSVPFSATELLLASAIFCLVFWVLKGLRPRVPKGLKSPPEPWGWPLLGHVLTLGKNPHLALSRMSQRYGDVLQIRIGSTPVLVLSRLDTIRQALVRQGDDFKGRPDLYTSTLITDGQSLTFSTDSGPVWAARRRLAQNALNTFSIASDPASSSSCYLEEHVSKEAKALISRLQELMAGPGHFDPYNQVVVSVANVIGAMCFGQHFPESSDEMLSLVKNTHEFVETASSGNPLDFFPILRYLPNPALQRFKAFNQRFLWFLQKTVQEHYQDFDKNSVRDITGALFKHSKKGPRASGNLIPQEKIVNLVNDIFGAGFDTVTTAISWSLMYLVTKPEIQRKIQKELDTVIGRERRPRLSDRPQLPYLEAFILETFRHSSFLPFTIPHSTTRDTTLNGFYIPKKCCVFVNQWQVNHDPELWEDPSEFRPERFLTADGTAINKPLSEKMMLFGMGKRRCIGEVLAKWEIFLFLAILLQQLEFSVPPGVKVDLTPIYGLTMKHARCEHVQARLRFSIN
Sequence of Glucocorticoid receptor (Homo sapiens) (P04150 whole entry, looked up, the tested form may be a part): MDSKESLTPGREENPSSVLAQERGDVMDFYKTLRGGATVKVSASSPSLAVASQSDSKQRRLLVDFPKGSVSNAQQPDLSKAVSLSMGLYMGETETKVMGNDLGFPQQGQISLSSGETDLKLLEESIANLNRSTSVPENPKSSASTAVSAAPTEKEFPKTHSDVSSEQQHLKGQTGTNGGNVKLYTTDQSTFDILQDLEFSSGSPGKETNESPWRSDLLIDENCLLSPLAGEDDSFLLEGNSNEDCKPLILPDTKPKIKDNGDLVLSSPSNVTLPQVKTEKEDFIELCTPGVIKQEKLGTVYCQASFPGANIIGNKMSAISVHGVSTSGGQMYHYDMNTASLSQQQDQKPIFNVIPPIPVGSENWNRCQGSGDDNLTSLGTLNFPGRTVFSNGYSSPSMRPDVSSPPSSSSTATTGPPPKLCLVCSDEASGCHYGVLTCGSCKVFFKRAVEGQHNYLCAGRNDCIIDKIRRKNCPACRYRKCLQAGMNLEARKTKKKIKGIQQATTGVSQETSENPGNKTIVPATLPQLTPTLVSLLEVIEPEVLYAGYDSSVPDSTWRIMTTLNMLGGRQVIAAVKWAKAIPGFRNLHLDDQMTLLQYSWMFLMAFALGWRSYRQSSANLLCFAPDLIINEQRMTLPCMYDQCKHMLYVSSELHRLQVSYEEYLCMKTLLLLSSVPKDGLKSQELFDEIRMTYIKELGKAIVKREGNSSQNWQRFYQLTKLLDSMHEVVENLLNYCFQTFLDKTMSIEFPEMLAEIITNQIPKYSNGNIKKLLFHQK

Structure (SMILES): O=c1[nH]c2cc([N+](=O)[O-])c([N+](=O)[O-])cc2[nH]c1=O
- activity change, negative = inhibition ([1]; at 38 µM (top of the series)): -3.93%
- Potency [2]: inactive
- activity change, negative = inhibition [3]: 4.52%
- activity, negative = inhibition ([4]; at 38 µM (top of the series)): 21%
- Potency [5]: > 46 µM
- Potency [6]: inactive

Structure (SMILES): Cn1c(=O)c2[nH]c(-c3ccccc3)nc2n(C)c1=O
- activity change, negative = inhibition ([1]; at 38 µM (top of the series)): 14.7%
- Potency [2]: 2 µM (active)
- activity change, negative = inhibition [3]: 3.48%
- activity, negative = inhibition ([4]; at 38 µM (top of the series)): -0.0891%
- Potency [5]: > 46 µM
- Potency [6]: inactive

Structure (SMILES): O=c1[nH]c2ccccc2n1CCCN1CCN(C(c2ccccc2)c2ccccc2)CC1
- activity change, negative = inhibition ([1]; at 17.2 µM (top of the series)): -6.95%
- activity change, negative = inhibition ([1]; at 38 µM (top of the series)): -17.6%
- Potency [2]: 25.1 µM (active)
- activity, negative = inhibition ([4]; at 17.2 µM (top of the series)): -2.06%
- Potency [5]: > 46 µM and > 20.6 µM

Structure (SMILES): Cc1nc2sccn2c(=O)c1CCN1CCC(=C(c2ccccc2)c2ccc(F)cc2)CC1
- activity change, negative = inhibition ([1]; at 17.2 µM (top of the series)): -10.2%
- activity change, negative = inhibition ([1]; at 38 µM (top of the series)): 8.49%
- activity, negative = inhibition ([4]; at 17.2 µM (top of the series)): -13.7%
- activity, negative = inhibition ([4]; at 38 µM (top of the series)): 13.4%
- Potency [5]: > 46 µM and > 20.6 µM
- Potency [6]: inactive

Structure (SMILES): NCCCCCCCCCCN
- activity change, negative = inhibition ([1]; at 38 µM (top of the series)): 4.16%
- Potency [2]: inactive
- activity change, negative = inhibition [3]: 0.00398%
- activity, negative = inhibition ([4]; at 38 µM (top of the series)): -2.37%
- Potency [5]: > 46 µM

Structure (SMILES): CC(=O)SCC[N+](C)(C)C
- activity change, negative = inhibition ([1]; at 38 µM (top of the series)): 9.91%
- Potency [2]: inactive
- activity change, negative = inhibition [3]: 9.71%
- activity, negative = inhibition ([4]; at 38 µM (top of the series)): 1.77%
- Potency [5]: > 46 µM
- Potency [7]: > 46 µM
- Potency [6]: inactive

Structure (SMILES): CCCn1c(=O)c2[nH]c(-c3ccc(OCC(=O)NCCN)cc3)nc2n(CCC)c1=O
- activity change, negative = inhibition ([1]; at 38 µM (top of the series)): 6.39%
- Potency [2]: inactive
- activity change, negative = inhibition [3]: -8.17%
- activity, negative = inhibition ([4]; at 38 µM (top of the series)): -14%
- Potency [5]: > 46 µM
- Potency [6]: inactive

Structure (SMILES): NO
- activity change, negative = inhibition ([1]; at 38 µM (top of the series)): 6.61%
- Potency [2]: inactive
- activity change, negative = inhibition [3]: -5.23%
- activity, negative = inhibition ([4]; at 38 µM (top of the series)): 11.6%
- Potency [6]: inactive

Structure (SMILES): C=C[C@H]1CN2CC[C@@H]1C[C@@H]2[C@@H](O)c1ccnc2ccc(OC)cc12
- activity change, negative = inhibition ([1]; at 38 µM (top of the series)): 0.0731% and 9.28%
- Potency [2]: inactive
- activity change, negative = inhibition [3]: -6.92% and -0.71%
- activity, negative = inhibition ([4]; at 38 µM (top of the series)): -15% and 18.5%
- Potency [6]: inactive

Structure (SMILES): OC[C@H]1O[C@@H](n2cnc3c(NC4CCCC4)ncnc32)[C@H](O)[C@@H]1O
- activity change, negative = inhibition ([1]; at 17.2 µM (top of the series)): 4.32%
- activity change, negative = inhibition [3]: 7.15% [at 17.2 µM]
- activity, negative = inhibition ([4]; at 17.2 µM (top of the series)): 15.8%
- Potency [5]: > 20.6 µM

Structure (SMILES): NCCCCC(=O)O
- activity change, negative = inhibition ([1]; at 38 µM (top of the series)): -6.31%
- Potency [2]: inactive
- activity change, negative = inhibition [3]: -1.14%
- activity, negative = inhibition ([4]; at 38 µM (top of the series)): 0.307%
- Potency [5]: > 46 µM
- Potency [6]: inactive

Structure (SMILES): O=c1[nH]c2cc(Cl)c(Cl)cc2[nH]c1=O
- activity change, negative = inhibition ([1]; at 38 µM (top of the series)): -8.09%
- activity change, negative = inhibition [3]: 4.68%
- activity, negative = inhibition ([4]; at 38 µM (top of the series)): -0.584%
- Potency [5]: > 46 µM
- Potency [7]: > 46 µM

Structure (SMILES): CCCSc1ccc2nc(NC(=O)OC)[nH]c2c1
- activity change, negative = inhibition ([1]; at 17.2 µM (top of the series)): 11.3% and 5.12%
- Potency [2]: 0.398 µM (active)
- activity, negative = inhibition ([4]; at 17.2 µM (top of the series)): -7.64% and -2.74%
- Potency [5]: > 20.6 µM
- Potency [6]: inactive

Structure (SMILES): NCCNC(=O)c1ncsc1-c1cccc(F)c1
- activity change, negative = inhibition ([1]; at 38 µM (top of the series)): 0.181%
- Potency [2]: 10 µM (active)
- activity change, negative = inhibition [3]: -3.73%
- activity, negative = inhibition ([4]; at 38 µM (top of the series)): 3.48%
- Potency [5]: > 46 µM
- Potency [6]: inactive

Structure (SMILES): O=S(=O)(c1cccc2c(I)cccc12)N1CCCNCC1
- activity change, negative = inhibition ([1]; at 38 µM (top of the series)): 5.61%
- Potency [2]: 10 µM (active)
- activity change, negative = inhibition [3]: -18.6%
- Potency [5]: > 46 µM
- Potency [7]: > 46 µM
- Potency [6]: inactive

Structure (SMILES): NC(=O)C(=O)O
- activity change, negative = inhibition ([1]; at 38 µM (top of the series)): 0.648%
- Potency [2]: inactive
- activity change, negative = inhibition [3]: 5.77%
- activity, negative = inhibition ([4]; at 38 µM (top of the series)): -1.18%
- Potency [5]: > 46 µM
- Potency [6]: inactive

Structure (SMILES): Cc1cc(NC(=O)Nc2ccc3c(ccn3C)c2)sn1
- activity change, negative = inhibition ([1]; at 38 µM (top of the series)): -21.3%
- Potency [2]: 10 µM (active) and 5.01 µM (active)
- activity change, negative = inhibition [3]: 10.3%
- Potency [5]: > 46 µM
- Potency [7]: > 46 µM

Structure (SMILES): N#C/C(=C\c1ccc(O)c(O)c1)C(=O)c1ccc(O)c(O)c1
- activity change, negative = inhibition ([1]; at 38 µM (top of the series)): -8.79%
- Potency [2]: 31.6 µM (active)
- activity change, negative = inhibition [3]: -9.14%
- Potency [5]: > 46 µM

Structure (SMILES): Cc1c(Nc2ncccc2C(=O)O)cccc1C(F)(F)F
- activity change, negative = inhibition ([1]; at 17.2 µM (top of the series)): -17.9%
- Potency [2]: 12.6 µM (active)
- activity change, negative = inhibition [3]: -13.1% [at 17.2 µM]
- activity, negative = inhibition ([4]; at 17.2 µM (top of the series)): -19.6%
- Potency [6]: inactive

Structure (SMILES): COc1cc(OC)c(/C=C2/C(=O)Nc3ccccc32)c(OC)c1
- activity change, negative = inhibition ([1]; at 38 µM (top of the series)): -28.2%
- Potency [2]: 0.501 µM (active)
- activity change, negative = inhibition [3]: -8.19%
- Potency [5]: > 46 µM
- Potency [7]: > 46 µM
- Potency [6]: inactive

Structure (SMILES): COc1cc2c(CCNC(C)=O)c[nH]c2cc1Cl
- activity change, negative = inhibition ([1]; at 38 µM (top of the series)): -0.206%
- Potency [2]: 1 µM (active) and 126 nM (active)
- activity change, negative = inhibition [3]: -9.13%
- activity, negative = inhibition ([4]; at 38 µM (top of the series)): -15.8%
- Potency [5]: > 46 µM
- Potency [6]: inactive

Structure (SMILES): O=C(O)c1cc([N+](=O)[O-])ccc1NCCCc1ccccc1
- activity change, negative = inhibition ([1]; at 38 µM (top of the series)): -8.1%
- Potency [2]: 31.6 µM (active)
- activity change, negative = inhibition [3]: 5.3%
- activity, negative = inhibition ([4]; at 38 µM (top of the series)): -16.2%
- Potency [5]: > 46 µM
- Potency [6]: inactive

— PubChem BioAssay (NCATS)
